# Results reported in PubChem BioAssay (EPA / NIEHS).
# Records with an inconclusive call do not appear. Calls of active or inactive are those of the source. How the source made its calls, unless noted: active means hit-call score of the fitted dose curve at least 0.9, where 1 is the maximum; inactive means score below 0.9.
# Columns and labels:
# [1] = molecular target: Aryl hydrocarbon receptor (Homo sapiens) (UniProt P35869); experiment: ATG_Ahr_CIS: Attagene CIS-FACTORIAL HepG2 Assay for human Aryl Hydrocarbon Receptor (Ahr) (AID 2282930); details: HepG2 AhR cis-factorial reporter transcription; actives raise or lower the signal
# Summary of the method: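 Read-out: reporter mRNA quantified by RT-PCR with fluorescent primer extension and capillary electrophoresis. Human HepG2 liver cells carried transfected cis-promoter reporter units and were exposed to chemical for 24 h; gain or loss fitted relative to DMSO.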
# [2] = ATG_BRE_CIS: Attagene CIS-FACTORIAL HepG2 Assay for human Bone Morphogenetic Protein (BMP) Response Element (BRE) (AID 2282933); details: HepG2 BMP response element reporter, Attagene transcription factor profiling; actives raise or lower the signal
# Summary of the method: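 Endogenous transcription factor activity read in transiently transfected HepG2 cells after 24 h chemical exposure. Bidirectional curve fitting against DMSO; readout is reporter transcript level by RT-PCR with capillary electrophoresis of labelled products.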
# [3] = ATG_GLI_CIS: Attagene CIS-FACTORIAL HepG2 Assay for human Zinc Finger Protein GLI1 (AID 2282945); details: HepG2, Attagene cis-factorial reporter mRNA, GLI element; actives raise or lower the signal
# Summary of the method: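 Transiently transfected HepG2 cells report endogenous transcription factor activity via cis-element-driven reporter units. After 24 h compound exposure, reporter mRNA was measured by RT-PCR with capillary electrophoresis; bidirectional fitting against DMSO baseline.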
# [4] = ATG_RORE_CIS: Attagene CIS-FACTORIAL HepG2 Assay for human RAR-related Orphan Receptor Element (RORE) (AID 2282959); details: HepG2 Attagene cis-factorial RORE reporter, mRNA; actives raise or lower the signal
# Summary of the method: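 HepG2 cells transiently transfected with multiple cis-element reporter transcription units, exposed to chemical for 24 h. Reporter mRNA quantified by RT-PCR, 6-FAM primer-extension labeling, HpaI digestion and capillary electrophoresis; bidirectional fit versus DMSO baseline.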
# [5] = ATG_TAL_CIS: Attagene CIS-FACTORIAL HepG2 Assay for human TAL Basal Promoter (AID 2282966); details: HepG2 Attagene cis-factorial TAL promoter reporter; actives raise or lower the signal;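 further: background control endpoint measuring basal TAL promoter reporter mRNA not a specific factor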
# Summary of the method: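 RT-PCR plus capillary electrophoresis quantifies reporter mRNA induction in transiently transfected HepG2 cells after 24 h chemical treatment. DMSO serves as negative control and baseline for bidirectional fitting.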
# [6] = ATG_VDRE_CIS: Attagene CIS-FACTORIAL HepG2 Assay for human Vitamin D Receptor Element (VDRE) (AID 2282968); details: HepG2 VDRE cis-reporter transcription, actives raise or lower the signal
# Summary of the method: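 Cell-based multiplexed reporter format in human liver HepG2 cells, 24 h post-dose. Fluorescence from capillary electrophoresis of reporter cDNA gives the signal, with DMSO as negative control and baseline.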
# [7] = molecular target: X-box-binding protein 1 (Homo sapiens) (UniProt P17861); experiment: ATG_Xbp1_CIS: Attagene CIS-FACTORIAL HepG2 Assay for human X-box Binding Protein 1 (XBP1) (AID 2282972); details: HepG2 XBP1 cis-element reporter, Attagene multiplex; actives raise or lower the signal
# Summary of the method: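 After a 24-hour chemical exposure of HepG2 cells carrying cis-regulated reporters, reporter mRNA levels are assessed. Quantification uses RT-PCR, 6-FAM labelling and capillary electrophoresis. Gain- or loss-of-signal is fitted against DMSO.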
# [8] = ATG_M_32_TRANS: Attagene TRANS-FACTORIAL HepG2 Assay for M32 Transcription Factor (Internal Marker) (AID 2282984; active means hit-call score of the fitted dose curve at least 0.9, where 1 is the maximum;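 further: transcript level of a background control reporter unit measured by RT-PCR and capillary electrophoresis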); details: HepG2 Attagene TRANS M32 internal marker reporter
# Summary of the method: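 Capillary electrophoresis of 6-FAM-labelled reporter fragments gives the signal; data fitted for gain over DMSO negative control. Source: HepG2 cells bearing transient multiple reporter transcription units, 24 h exposure.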
# [9] = ATG_NFI_CIS: Attagene CIS-FACTORIAL HepG2 Assay for human Nuclear Factor I (NFI) (AID 2282989); details: HepG2 cis-regulatory reporter, NFI response element transcription; actives raise or lower the signal
# Summary of the method: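 Reporter transcripts were measured by RT-PCR with fluorescent primer extension and capillary electrophoresis 24 h post-treatment. HepG2 cells carried transiently transfected cis-regulated reporter constructs reporting endogenous factor activity; gain or loss fitted against DMSO baseline.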
# [10] = molecular target: Myc proto-oncogene protein (Homo sapiens) (UniProt P01106); experiment: ATG_Myc_CIS: Attagene CIS-FACTORIAL HepG2 Assay for human Myelocytomatosis (Myc) Proto-Oncogene Transcription Factor (AID 2282990); details: HepG2, Attagene cis-reporter transcription factor activity; actives raise or lower the signal
# Summary of the method: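 Read-out: fluorescent reporter mRNA fragments resolved by capillary electrophoresis after RT-PCR. Human HepG2 liver cells carried transfected cis-element reporter units and were dosed for 24 h. Gain or loss of signal fitted relative to DMSO baseline.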
# [11] = ATG_NF_kB_CIS: Attagene CIS-FACTORIAL HepG2 Assay for human Nuclear Factor Kappa B (NF-kB) (AID 2282991); details: HepG2 Attagene cis-factorial NF-kB reporter mRNA; actives raise or lower the signal
# Summary of the method: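 HepG2 cells transiently transfected with multiplexed cis-element reporter units measuring endogenous transcription factor activity; reporter mRNA read 24 h after dosing by RT-PCR, fluorescent labelling, HpaI digestion and capillary electrophoresis. Bidirectional fit against DMSO baseline.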
# [12] = ATG_NRF2_ARE_CIS: Attagene CIS-FACTORIAL HepG2 Assay for human Nuclear Factor Erythroid 2 Related Factor 2 (NFR2) response to Antioxidant Response Elements (ARE) (AID 2282992); details: HepG2 Attagene ARE/NRF2 reporter, transcription factor activity; actives raise or lower the signal;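 on AC50: reporter mRNA level measured by RT-PCR and capillary electrophoresis fluorescence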
# Summary of the method: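 Cis-factorial assay: transfected HepG2 reporter library, 24 h dosing, mRNA readout via RT-PCR/CE; DMSO-referenced bidirectional analysis.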
# [13] = ATG_Oct_MLP_CIS: Attagene CIS-FACTORIAL HepG2 Assay for human Octamer-Binding Transcription Factor (Oct) (AID 2282993); details: HepG2 Attagene cis-factorial Oct reporter, mRNA; actives raise or lower the signal
# Summary of the method: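 Readout is reporter transcript level from RT-PCR with fluorescent primer extension and capillary electrophoresis, fitted in both directions against DMSO. Transfected HepG2 reporter units report endogenous factor activity after 24 h dosing.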
# [14] = molecular target: Peroxisome proliferator-activated receptor gamma (Homo sapiens) (UniProt P37231); experiment: ATG_PPARg_TRANS: Attagene TRANS-FACTORIAL HepG2 Assay for human Peroxisome Proliferator-activated Receptor-gamma (PPARg) (AID 2283007; active means hit-call score of the fitted dose curve at least 0.9, where 1 is the maximum)
# Summary of the method: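 HepG2 cells transiently transfected with multiplexed GAL4-UAS reporter units and exogenous chimeric NR-Gal4 proteins; reporter mRNA quantified after 24 h compound exposure by RT-PCR, fluorescent labelling, HpaI digestion and capillary electrophoresis; gain-of-signal fitted versus DMSO baseline.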
# [15] = molecular target: Nuclear receptor subfamily 1 group I member 2 (Homo sapiens) (UniProt O75469); experiment: ATG_PXR_TRANS: Attagene TRANS-FACTORIAL HepG2 Assay for human Pregnane X Receptor (PXR) (AID 2283008; active means hit-call score of the fitted dose curve at least 0.9, where 1 is the maximum)
# Summary of the method: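 Fluorescence intensity of FAM-labelled, HpaI-digested reporter amplicons, separated by capillary electrophoresis, quantifies induction. HepG2 cells with PXR-Gal4 trans-reporter system were exposed 24 h; DMSO defines baseline.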
# [16] = ATG_TGFb_CIS: Attagene CIS-FACTORIAL HepG2 Assay for human Transforming Growth Factor (TGF) (AID 2282967); details: HepG2 Attagene CIS TGFb reporter, mRNA transcription; actives raise or lower the signal
# Summary of the method: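 Endogenous TGFB1-linked transcription factor activity read as reporter mRNA via RT-PCR and capillary electrophoresis, 24 h after dosing transiently transfected HepG2 cells. Gain or loss of signal fitted relative to DMSO.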
# [17] = molecular target: Cellular tumor antigen p53 (Homo sapiens) (UniProt P04637); experiment: ATG_p53_CIS: Attagene CIS-FACTORIAL HepG2 Assay for human p53 Transcription Factor (AID 2282994); details: HepG2 p53 cis-element reporter, Attagene mRNA; actives raise or lower the signal
# Summary of the method: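 Using HepG2 hepatoma cells carrying cis-acting multiplexed reporters, mRNA induction is detected after a 24 h exposure. Gain- and loss-of-signal responses are fitted relative to DMSO-treated cells.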
# [18] = ATG_XTT_Cytotoxicity: Cytotoxicity Assessment in the Attagene TRANS-FACTORIAL HepG2 Assay (AID 2283584; active means hit-call score of the fitted dose curve at least 0.9, where 1 is the maximum)
# Summary of the method: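 Viability endpoint from XTT after 24 h chemical exposure of reporter-transfected human HepG2 liver cells; signal loss fitted relative to DMSO negative control.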
# [19] = ATG_AP_1_CIS: Attagene CIS-FACTORIAL HepG2 Assay for human Activator Protein 1 (AP-1) (AID 2282931); details: HepG2 Attagene cis-factorial AP-1 reporter mRNA; actives raise or lower the signal
# Summary of the method: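 HepG2 cells transiently transfected with cis-element-driven multiplex reporter units; 24 h compound exposure. Reporter mRNA quantified by RT-PCR, FAM-labelled fragments resolved by capillary electrophoresis; bidirectional fit versus DMSO baseline.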
# [20] = molecular target: Paired box protein Pax-6 (Homo sapiens) (UniProt P26367); experiment: ATG_Pax6_CIS: Attagene CIS-FACTORIAL HepG2 Assay for human Paired Box 6 (PAX6) (AID 2282956); details: HepG2 CIS-FACTORIAL PAX6 reporter transcription, RNA readout; actives raise or lower the signal
# Summary of the method: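 After twenty-four hours of chemical exposure, transfected HepG2 cells are harvested for RNA. Cis-promoter reporter transcripts are amplified, fluorescently labelled and sized by capillary electrophoresis, with gain and loss of signal scored against DMSO.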
# Sequence of Myc proto-oncogene protein (Homo sapiens) (P01106 whole entry, looked up, the tested form may be a part): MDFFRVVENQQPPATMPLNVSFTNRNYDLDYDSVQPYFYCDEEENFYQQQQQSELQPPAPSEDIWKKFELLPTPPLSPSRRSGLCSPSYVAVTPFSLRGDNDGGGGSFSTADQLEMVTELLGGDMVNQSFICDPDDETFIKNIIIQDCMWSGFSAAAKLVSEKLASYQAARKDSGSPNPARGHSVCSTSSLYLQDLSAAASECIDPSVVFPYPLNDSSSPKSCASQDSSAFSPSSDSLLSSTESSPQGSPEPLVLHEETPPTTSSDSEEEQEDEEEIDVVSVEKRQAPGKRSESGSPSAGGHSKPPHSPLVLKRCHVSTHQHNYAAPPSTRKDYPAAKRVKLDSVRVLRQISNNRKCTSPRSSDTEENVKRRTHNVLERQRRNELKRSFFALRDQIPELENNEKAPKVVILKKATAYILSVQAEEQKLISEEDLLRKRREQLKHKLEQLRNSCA
# Sequence of Cellular tumor antigen p53 (Homo sapiens) (P04637 whole entry, looked up): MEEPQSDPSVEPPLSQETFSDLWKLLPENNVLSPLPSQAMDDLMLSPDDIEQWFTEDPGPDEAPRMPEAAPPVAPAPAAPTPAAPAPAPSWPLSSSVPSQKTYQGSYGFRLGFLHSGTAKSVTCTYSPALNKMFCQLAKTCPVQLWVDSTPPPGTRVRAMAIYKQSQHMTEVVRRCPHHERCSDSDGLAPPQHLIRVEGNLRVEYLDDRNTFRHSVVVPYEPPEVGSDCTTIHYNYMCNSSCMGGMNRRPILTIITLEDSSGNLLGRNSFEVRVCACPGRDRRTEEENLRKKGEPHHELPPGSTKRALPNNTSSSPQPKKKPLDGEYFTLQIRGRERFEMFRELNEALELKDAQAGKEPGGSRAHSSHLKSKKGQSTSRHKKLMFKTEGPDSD
# Sequence of Aryl hydrocarbon receptor (Homo sapiens) (P35869 whole entry, looked up): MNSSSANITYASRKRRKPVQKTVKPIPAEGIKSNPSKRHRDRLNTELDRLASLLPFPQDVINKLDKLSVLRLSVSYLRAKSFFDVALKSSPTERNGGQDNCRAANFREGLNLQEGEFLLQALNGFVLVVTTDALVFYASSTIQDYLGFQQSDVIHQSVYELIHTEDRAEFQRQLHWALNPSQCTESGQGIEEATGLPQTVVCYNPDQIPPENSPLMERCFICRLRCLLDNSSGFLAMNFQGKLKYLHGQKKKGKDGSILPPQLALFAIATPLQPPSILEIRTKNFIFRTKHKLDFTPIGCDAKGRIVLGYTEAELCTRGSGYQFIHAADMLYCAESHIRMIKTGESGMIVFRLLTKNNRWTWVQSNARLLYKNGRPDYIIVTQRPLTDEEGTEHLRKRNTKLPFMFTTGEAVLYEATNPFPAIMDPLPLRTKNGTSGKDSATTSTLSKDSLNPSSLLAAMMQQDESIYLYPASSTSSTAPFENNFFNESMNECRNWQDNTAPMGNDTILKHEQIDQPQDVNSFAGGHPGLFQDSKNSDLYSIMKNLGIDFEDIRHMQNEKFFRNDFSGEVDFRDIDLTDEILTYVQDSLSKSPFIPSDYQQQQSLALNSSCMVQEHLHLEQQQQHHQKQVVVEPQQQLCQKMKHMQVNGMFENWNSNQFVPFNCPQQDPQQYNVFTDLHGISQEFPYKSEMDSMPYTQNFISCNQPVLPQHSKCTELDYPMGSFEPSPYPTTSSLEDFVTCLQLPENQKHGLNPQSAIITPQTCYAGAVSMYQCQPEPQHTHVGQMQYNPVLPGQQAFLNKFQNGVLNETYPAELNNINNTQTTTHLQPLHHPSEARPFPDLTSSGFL
# Sequence of Peroxisome proliferator-activated receptor gamma (Homo sapiens) (P37231 whole entry, looked up, the tested form may be a part): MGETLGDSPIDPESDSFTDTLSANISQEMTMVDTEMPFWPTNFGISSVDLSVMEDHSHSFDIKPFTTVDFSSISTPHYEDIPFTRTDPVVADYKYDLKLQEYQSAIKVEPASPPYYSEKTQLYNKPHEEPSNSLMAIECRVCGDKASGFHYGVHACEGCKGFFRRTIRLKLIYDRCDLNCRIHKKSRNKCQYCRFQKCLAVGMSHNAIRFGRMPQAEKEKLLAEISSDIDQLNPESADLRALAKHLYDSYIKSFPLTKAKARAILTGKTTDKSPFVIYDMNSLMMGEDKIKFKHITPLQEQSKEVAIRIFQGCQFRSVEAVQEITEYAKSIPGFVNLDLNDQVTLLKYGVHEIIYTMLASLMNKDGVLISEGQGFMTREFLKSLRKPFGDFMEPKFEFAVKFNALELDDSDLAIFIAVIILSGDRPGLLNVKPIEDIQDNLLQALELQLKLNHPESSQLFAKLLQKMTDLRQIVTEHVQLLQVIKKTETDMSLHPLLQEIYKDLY
# Sequence of X-box-binding protein 1 (Homo sapiens) (P17861 whole entry, looked up): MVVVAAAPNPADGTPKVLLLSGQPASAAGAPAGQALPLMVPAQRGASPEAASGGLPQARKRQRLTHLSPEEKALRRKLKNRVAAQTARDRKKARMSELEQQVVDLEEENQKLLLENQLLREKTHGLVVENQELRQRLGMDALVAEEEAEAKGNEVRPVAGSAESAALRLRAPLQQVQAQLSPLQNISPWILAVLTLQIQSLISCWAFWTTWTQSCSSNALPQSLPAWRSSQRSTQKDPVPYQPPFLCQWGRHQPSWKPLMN
# Sequence of Paired box protein Pax-6 (Homo sapiens) (P26367 whole entry, looked up): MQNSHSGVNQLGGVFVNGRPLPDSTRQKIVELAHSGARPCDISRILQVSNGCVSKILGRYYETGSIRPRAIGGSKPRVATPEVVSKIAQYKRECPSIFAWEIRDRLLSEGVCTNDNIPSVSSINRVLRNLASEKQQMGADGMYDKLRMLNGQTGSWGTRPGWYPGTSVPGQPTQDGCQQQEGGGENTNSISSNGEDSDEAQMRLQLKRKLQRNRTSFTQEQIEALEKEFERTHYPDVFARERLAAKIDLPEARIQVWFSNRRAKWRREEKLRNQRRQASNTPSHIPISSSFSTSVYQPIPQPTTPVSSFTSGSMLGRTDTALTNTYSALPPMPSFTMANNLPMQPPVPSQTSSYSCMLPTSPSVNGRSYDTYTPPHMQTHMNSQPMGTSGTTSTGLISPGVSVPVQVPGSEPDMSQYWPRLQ
# Sequence of Nuclear receptor subfamily 1 group I member 2 (Homo sapiens) (O75469 whole entry, looked up, the tested form may be a part): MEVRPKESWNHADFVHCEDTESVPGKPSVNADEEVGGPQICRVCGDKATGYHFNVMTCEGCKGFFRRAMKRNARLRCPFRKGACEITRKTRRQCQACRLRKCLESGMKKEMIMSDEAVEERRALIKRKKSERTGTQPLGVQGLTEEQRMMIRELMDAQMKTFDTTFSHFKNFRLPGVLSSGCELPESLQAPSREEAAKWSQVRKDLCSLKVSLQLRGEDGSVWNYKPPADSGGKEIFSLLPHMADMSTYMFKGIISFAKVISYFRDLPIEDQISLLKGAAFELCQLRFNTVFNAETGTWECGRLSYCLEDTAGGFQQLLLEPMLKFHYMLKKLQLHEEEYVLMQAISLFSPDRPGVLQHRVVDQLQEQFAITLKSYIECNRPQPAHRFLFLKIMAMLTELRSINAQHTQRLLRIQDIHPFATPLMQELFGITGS
smiles,measurement,setting,value
[CH3][Sn]([CH3])([Cl])[Cl],outcome,[1],inactive
same,outcome,[2],inactive
same,outcome,[3],inactive
same,outcome,[4],inactive
same,outcome,[5],inactive
same,outcome,[6],inactive
same,outcome,[7],inactive
same,outcome,[8],inactive
same,outcome,[9],inactive
same,outcome,[10],inactive
same,outcome,[11],inactive
same,AC50,[12],63.8 µM (active)
same,outcome,[13],inactive
same,outcome,[14],inactive
same,outcome,[15],inactive
N#CCCCCC#N,outcome,[1],inactive
same,outcome,[2],inactive
same,outcome,[3],inactive
same,outcome,[4],inactive
same,outcome,[5],inactive
same,outcome,[16],inactive
same,outcome,[6],inactive
same,outcome,[7],inactive
same,outcome,[9],inactive
same,outcome,[10],inactive
same,outcome,[12],inactive
same,outcome,[13],inactive
same,outcome,[17],inactive
same,outcome,[18],inactive
CC(C)CCCCCCCOC(=O)c1ccccc1C(=O)OCCCCCCCC(C)C,outcome,[1],inactive
same,outcome,[19],inactive
same,outcome,[3],inactive
same,outcome,[20],inactive
same,outcome,[4],inactive
same,outcome,[5],inactive
same,outcome,[16],inactive
same,outcome,[6],inactive
same,outcome,[7],inactive
same,outcome,[8],inactive
same,outcome,[9],inactive
same,outcome,[10],inactive
same,outcome,[12],inactive
same,outcome,[13],inactive
same,outcome,[17],inactive
same,outcome,[15],inactive
same,outcome,[18],inactive
O=C(NCNC(=O)NC1C(=O)NC(=O)N1CO)NC1C(=O)NC(=O)N1CO (stereo not given),outcome,[1],inactive
same,outcome,[3],inactive
same,AC50,[20],133 µM (active)
same,outcome,[4],inactive
same,outcome,[5],inactive
same,AC50,[16],100 µM (active)
same,AC50,[7],151 µM (active)
same,outcome,[9],inactive
same,outcome,[10],inactive
same,outcome,[12],inactive
same,AC50,[13],157 µM (active)
same,outcome,[17],inactive
same,outcome,[14],inactive
same,outcome,[15],inactive
same,outcome,[18],inactive
CCC[N+](=O)[O-],AC50,[1],68.9 µM (active)
same,outcome,[2],inactive
same,outcome,[20],inactive
same,outcome,[4],inactive
same,outcome,[5],inactive
same,outcome,[16],inactive
same,outcome,[6],inactive
same,outcome,[7],inactive
same,outcome,[8],inactive
same,outcome,[9],inactive
same,outcome,[10],inactive
same,outcome,[11],inactive
same,outcome,[12],inactive
same,outcome,[13],inactive
same,outcome,[17],inactive
same,outcome,[15],inactive
same,outcome,[18],inactive
CC1(C)[C@H](C(=O)O[C@H](C#N)c2cccc(Oc3ccccc3)c2)[C@@H]1C=C(Br)Br,outcome,[1],inactive
same,outcome,[19],inactive
same,outcome,[3],inactive
same,outcome,[20],inactive
same,outcome,[4],inactive
same,outcome,[5],inactive
same,AC50,[16],56.7 µM (active)
same,outcome,[7],inactive
same,outcome,[9],inactive
same,outcome,[10],inactive
same,outcome,[11],inactive
same,outcome,[12],inactive
same,outcome,[13],inactive
same,outcome,[17],inactive
same,AC50,[14],2.94 µM (active)
same,AC50,[15],166 nM (active)
same,outcome,[18],inactive
[Cl][Sb]([Cl])[Cl],outcome,[1],inactive
same,outcome,[2],inactive
same,outcome,[3],inactive
same,outcome,[4],inactive
same,outcome,[5],inactive
same,outcome,[16],inactive
same,AC50,[7],143 µM (active)
same,outcome,[9],inactive
same,AC50,[10],175 µM (active)
same,AC50,[12],1.72 µM (active)
same,outcome,[13],inactive
same,AC50,[17],180 µM (active)
same,outcome,[14],inactive
same,outcome,[18],inactive
CCOC(=O)C1OC1(C)c1ccccc1 (stereo not given),outcome,[1],inactive
same,outcome,[2],inactive
same,outcome,[3],inactive
same,outcome,[4],inactive
same,outcome,[5],inactive
same,outcome,[16],inactive
same,outcome,[7],inactive
same,outcome,[8],inactive
same,outcome,[9],inactive
same,outcome,[10],inactive
same,outcome,[12],inactive
same,outcome,[13],inactive
same,outcome,[17],inactive
same,AC50,[14],100 µM (active)
same,outcome,[15],inactive
same,outcome,[18],inactive
